Experimental findings from PubChem BioAssay (Tox21) are described below.

Results filed as inconclusive are left out. Activity calls are given as the source filed them. The call rests on the fitted dose curve.
On the % scale 0 is the no-effect control and ±100 the full control effect.

Chain of Acetylcholinesterase (Homo sapiens) (P22303 whole entry, looked up): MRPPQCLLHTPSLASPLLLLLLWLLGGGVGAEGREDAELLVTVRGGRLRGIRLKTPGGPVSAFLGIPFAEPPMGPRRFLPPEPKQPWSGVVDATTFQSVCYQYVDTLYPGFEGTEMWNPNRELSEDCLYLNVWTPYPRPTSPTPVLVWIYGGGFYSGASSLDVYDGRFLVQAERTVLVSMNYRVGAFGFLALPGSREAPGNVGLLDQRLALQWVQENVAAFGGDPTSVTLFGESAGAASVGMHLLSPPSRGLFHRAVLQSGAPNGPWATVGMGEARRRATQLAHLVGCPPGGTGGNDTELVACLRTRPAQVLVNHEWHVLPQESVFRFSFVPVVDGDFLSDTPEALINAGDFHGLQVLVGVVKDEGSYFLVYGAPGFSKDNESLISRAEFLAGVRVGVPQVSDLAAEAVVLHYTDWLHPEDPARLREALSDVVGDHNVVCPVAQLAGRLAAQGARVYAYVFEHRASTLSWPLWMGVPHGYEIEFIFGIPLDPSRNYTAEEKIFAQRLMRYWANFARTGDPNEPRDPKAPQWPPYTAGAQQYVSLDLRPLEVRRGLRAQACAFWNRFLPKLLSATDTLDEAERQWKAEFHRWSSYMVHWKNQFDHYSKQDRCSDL

This assay deals with Acetylcholinesterase (Homo sapiens) (UniProt P22303). Nature of the assay: Acetylcholinesterase (AChE) small molecule antagonists: fluorescence cell-based qHTS assay (AID 1347398). Further: nearly all actives have a fitted effect of over 50% in size. Particulars: SH-SY5Y cells; Potency: AChE activity; outcome: AChE activity; series mostly up to 115 µM; activity change, negative = inhibition: at the top concentration. In short, it runs like this:
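Thiocholine generated from acetylthiocholine by SH-SY5Y cell AChE is detected with Thiolite Green (Ex/Em 490/520 nm) after 40 min at room temperature, following 30 min compound pretreatment at 37 C.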
Turning to `O=C1O[C@H]([C@@H](O)CO)C(O)=C1O`, the Potency result was “inactive”.

Take `O=C(CCCCC(=O)Nc1c(I)cc(I)c(C(=O)O)c1I)Nc1c(I)cc(I)c(C(=O)O)c1I`: the “activity change, negative = inhibition” value was 4.86% [at 53.7 µM] (inactive). As to `OC[C@H]1O[C@@H](O[C@H]2[C@H](O)[C@@H](O)[C@H](O)O[C@@H]2CO)[C@H](O)[C@@H](O)[C@H]1O`, the “activity change, negative = inhibition” value is 0.891% (inactive). The same measure, in the same setting: the result for `CC(=O)CC(C)(C)C1CCCCC1` reads 5.99% (inactive). On to `CC(=O)C(=O)O`, for which the Potency entry was “inactive”. With `CCCCCCCCCCCCOCCOCCOCCOCCOCCOCCOCCOCCOCCO`, the “activity change, negative = inhibition” value is -17.6% [at 53.7 µM] (inactive). Turning to `CCCCC(CC)COS(=O)(=O)O` (stereo not given), the “activity change, negative = inhibition” value was 2.44% (inactive). Still for that read-out and setting: the figure for `C=C1CC/C=C(\C)CC[C@@H]2[C@@H]1CC2(C)C` is -1.59% (inactive). For the compound `NC(=O)Cc1cccc2ccccc12`, the “activity change, negative = inhibition” value was -4.22% (inactive). For the compound `CC(C)c1ccc(C(=O)N=C(N)N)cc1S(C)(=O)=O`, the call was inactive. As to `CC(C)CCOCCC(C)C`, the “activity change, negative = inhibition” value was -0.935% (inactive).

In the case of `CNC(=O)CN(CCN(CCN(CC(=O)[O-])CC(=O)NC)CC(=O)[O-])CC(=O)[O-].O.[Gd+3]`, the “activity change, negative = inhibition” value was 4.55% [at 53.7 µM] (inactive).

For `CC(=O)c1ccc(C)cc1`, the “activity change, negative = inhibition” value was 0.573% (inactive).

As for `C[C@](N)(Cc1ccc(O)cc1)C(=O)O`, the activity change, negative = inhibition is 3.21% [at 10.5 µM] (inactive). `COc1ccc(C)cc1[N+](=O)[O-]`: the “activity change, negative = inhibition” value was -1.78% (inactive).

Take `O[C@@H]([C@H](O)[C@H](O)CBr)[C@H](O)CBr`: the “activity change, negative = inhibition” value was -1.39% (inactive). On to `Clc1ccccn1`, for which the Potency entry was “inactive”. The same measure, in the same setting: the result for `CCOc1ccccc1C(N)=O` reads “inactive”. Take `CC(C)C(=O)c1c(C(C)C)nn2ccccc12`: the “activity change, negative = inhibition” value is -7.01% [at 53.7 µM] (inactive).

Take `NS(=O)(=O)c1cc2c(cc1Cl)NC=NS2(=O)=O`: the Potency result is “inactive”. With `Cc1cccc(C(=O)O)c1`, the Potency entry was “inactive”. The same measure, in the same setting: the entry for `N[C@@H](Cc1cc(I)c(Oc2ccc(O)c(I)c2)c(I)c1)C(=O)O` is “inactive”. Turning to `CCCCC(CC)COC(=O)COc1ccc(Cl)cc1Cl` (stereo not given), the “activity change, negative = inhibition” value is -0.0528% (inactive). On the same count and under the same terms, the result for `CC(C)OCC1CO1` (stereo not given) reads 3.76% (inactive). As to `CCOC(=O)C(C#N)=C(c1ccccc1)c1ccccc1`, the Potency result is “inactive”. Consider `CC(C)(C)c1ccc(O)c(C(C)(C)C)c1`, for which the Potency result was “inactive”. Still for that read-out and setting: the entry for `OCCOCCOCCO` is “inactive”.

`CC(=O)CCCCn1c(=O)c2c(ncn2C)n(C)c1=O`: the “activity change, negative = inhibition” value was -0.694% [at 53.7 µM] (inactive).

For `NCCc1ccn[nH]1`, the “activity change, negative = inhibition” value is 5.77% [at 53.7 µM] (inactive).

For `O=c1[nH]c(=O)n([C@H]2C[C@H](O)[C@@H](CO)O2)cc1F`, the “activity change, negative = inhibition” value was -2.65% [at 53.7 µM] (inactive). On the same count and under the same terms, the result for `CC1(C)[C@@H]2CC[C@]3(C2)[C@@H]1C(=O)CCC3(C)C` reads -12% (inactive); that for `O=C(Nc1ccc(Cl)c(Cl)c1)C1CC1`, -0.0098% [at 53.7 µM] (inactive). As for `CC1=NN(c2cc(S(=O)(=O)O)ccc2Cl)C(=O)C1N=Nc1ccccc1` (stereo not given), the “activity change, negative = inhibition” value is -0.453% (inactive).

As for `CC/C(C)=N\O[Si](C)(O/N=C(\C)CC)O/N=C(\C)CC`, the “activity change, negative = inhibition” value was -7.79% (inactive). For the compound `CC(C)(C)c1ccc(S)cc1`, the “activity change, negative = inhibition” value was 2.24% (inactive).

For the compound `CCCCCCCC(=O)OCCCCCC`, the “activity change, negative = inhibition” value is 1.86% (inactive). On to `C=C(C)C(=O)OCCOC1CC2CC1C1C=CCC21` (stereo not given), for which the “activity change, negative = inhibition” value was 4.45% (inactive). As to `Oc1cccc(-c2c3nc(c(-c4cccc(O)c4)c4ccc([nH]4)c(-c4cccc(O)c4)c4nc(c(-c5cccc(O)c5)c5ccc2[nH]5)CC4)C=C3)c1`, the “activity change, negative = inhibition” value was 0.84% [at 53.7 µM] (inactive). Regarding `CC1(C)CC(N)CC(C)(CN)C1` (stereo not given), the Potency result is “inactive”. As to `CCCCCCCCCCCCO`, the Potency result was “inactive”.
